Structures can show the parent of a compound that is named as a salt.
Each molecule was assayed against PARP1 L713F-nLuc biosensor (HCT116) (UniProt P09874) (assay: PARP1 L713F-nLuc/akaLuc ratio relative to DMSO control (biosensor stabilization) (fold change); higher = more PARP1 biosensor stabilization (target engagement / stabilizer), active = hit call of the paper). Details: stock concentration (mM; final µM = stock mM x 1): 10; 24 h;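 active = log2 fold change beyond 2 SD from the library mean after excluding viability outliers; inactive = within 2 SD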.
Sequence of PARP1 L713F-nLuc biosensor (HCT116) (P09874 whole entry L713F, looked up): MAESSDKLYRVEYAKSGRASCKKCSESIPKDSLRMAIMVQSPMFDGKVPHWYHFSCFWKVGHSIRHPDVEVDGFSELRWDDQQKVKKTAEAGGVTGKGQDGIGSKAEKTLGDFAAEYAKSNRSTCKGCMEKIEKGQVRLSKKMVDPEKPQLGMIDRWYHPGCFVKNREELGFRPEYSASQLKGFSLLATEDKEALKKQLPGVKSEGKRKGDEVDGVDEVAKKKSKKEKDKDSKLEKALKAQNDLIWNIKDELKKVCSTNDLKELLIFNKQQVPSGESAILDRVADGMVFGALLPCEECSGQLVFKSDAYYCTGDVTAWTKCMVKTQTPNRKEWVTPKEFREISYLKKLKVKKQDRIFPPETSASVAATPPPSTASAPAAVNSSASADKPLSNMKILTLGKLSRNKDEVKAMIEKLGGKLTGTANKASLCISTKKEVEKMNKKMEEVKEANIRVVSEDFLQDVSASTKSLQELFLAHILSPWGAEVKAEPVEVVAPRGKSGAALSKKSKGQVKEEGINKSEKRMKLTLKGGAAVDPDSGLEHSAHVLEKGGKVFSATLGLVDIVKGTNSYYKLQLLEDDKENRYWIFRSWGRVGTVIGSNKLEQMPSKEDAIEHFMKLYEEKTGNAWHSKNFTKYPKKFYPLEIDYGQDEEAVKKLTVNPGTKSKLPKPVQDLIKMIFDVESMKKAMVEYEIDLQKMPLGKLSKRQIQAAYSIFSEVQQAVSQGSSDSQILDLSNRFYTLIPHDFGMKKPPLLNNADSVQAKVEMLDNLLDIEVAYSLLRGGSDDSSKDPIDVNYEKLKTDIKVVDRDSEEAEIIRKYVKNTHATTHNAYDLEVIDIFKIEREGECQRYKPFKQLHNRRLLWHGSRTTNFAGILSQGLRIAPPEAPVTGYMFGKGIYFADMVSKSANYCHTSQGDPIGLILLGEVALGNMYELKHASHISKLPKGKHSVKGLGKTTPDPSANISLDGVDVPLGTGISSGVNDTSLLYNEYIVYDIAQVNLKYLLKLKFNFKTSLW

Row | SMILES | PARP1 L713F-nLuc/akaLuc ratio
1 | Cc1[nH]n(-c2ccccc2)c(=O)c1N=Nc1ccc(N2CCOCC2)cc1 | 1.04 (inactive)
2 | CCN(CC)Cc1cc(Nc2ccnc3cc(Cl)ccc23)ccc1O [Amodiaquine (dihydrochloride)] | 1.11 (inactive)
3 | Cc1c(Cn2c(C)nc3c(C(=O)O)cc(N4CCOCC4)cc32)cccc1C(F)(F)F | 1.38 (inactive)
4 | CCc1cncnc1N1CCN(Cc2nc3ccc(C(F)(F)F)cc3[nH]2)CC1 | 0.681 (inactive)
5 | CC(=O)O[C@H]1C(=O)[C@@]2(C)[C@H]([C@H](OC(=O)c3ccccc3)[C@]3(O)C[C@H](OC(=O)[C@H](O)[C@@H](NC(=O)c4ccccc4)c4ccccc4)C(C)=C1C3(C)C)[C@]1(OC(C)=O)CO[C@@H]1C[C@@H]2O [Paclitaxel] | 2.97 (active)
6 | CNC(=O)c1nnc(NC(=O)C2CC2)cc1Nc1cccc(-c2ncn(C)n2)c1OC [Deucravacitinib] | 0.748 (inactive)
7 | NC1(c2ccc(-c3nc4ccn5c(=O)[nH]nc5c4cc3-c3ccccc3)cc2)CCC1 | 0.79 (inactive)
8 | c1cc(-c2cnn3cc(-c4ccc(OCCN5CCCCC5)cc4)cnc23)ccn1 [Dorsomorphin (dihydrochloride)] | 1.8 (inactive)
9 | COc1cc2c(cc1OCCCN1CCCC1)N=C(N)C21CCC1 | 0.685 (inactive)
10 | CC(CC(=O)C[C@@H](C)[C@H]1CC(=O)[C@@]2(C)C3=C(C(=O)C[C@]12C)[C@@]1(C)CCC(=O)C(C)(C)[C@@H]1C[C@@H]3O)C(=O)O (stereo partly specified) [Ganoderic acid D] | 0.929 (inactive)
11 | C[C@H](Nc1cc(-c2cnn(C)c2)cc(Nc2cnccn2)n1)c1ccc(F)cc1 [Ilginatinib] | 0.485 (inactive)
12 | S=c1[nH]cnc2nc[nH]c12 [Mercaptopurine (6-MP)] | 2.51 (inactive)
13 | CN1CCC(CNc2ccc3ncc(-c4cccc(OC(F)(F)F)c4)n3n2)CC1 | 1.51 (inactive)
14 | Cc1nc(Nc2n[nH]c3c2CN(C(=O)N[C@H](CN(C)C)c2ccccc2)C3(C)C)c2sccc2n1 | 5.51 (active)
15 | O=C1COc2c(CCNCCN(C(=O)CCNCCc3ccc(Cl)c(Cl)c3)C3CCCCC3)ccc(O)c2N1 [AZ505 (ditrifluoroacetate)] | 0.634 (inactive)
16 | CS(=O)(=O)c1ccc(-c2nnc(/C=C/c3nnc(-c4ccc(C#N)cc4)o3)n2-c2ccccc2Cl)nc1 | 0.886 (inactive)

Row | SMILES | PARP1 L713F-nLuc/akaLuc ratio
17 | NC(=O)c1cnc2[nH]ccc2c1N[C@@H]1[C@@H]2CC3C[C@H]1C[C@@](O)(C3)C2 | 0.774 (inactive)
18 | O=C(O)c1ccc(Nc2ncc3c(n2)-c2ccc(Cl)cc2C(c2c(F)cccc2F)=NC3)cc1 | 1.87 (inactive)
19 | Nc1nc(NC2CC2)cc(-c2cccc(Cl)c2Cl)n1 | 1.94 (inactive)
20 | Cc1cc(Nc2nc(N[C@@H](C)c3ncc(F)cn3)ncc2Cl)[nH]n1 | 0.882 (inactive)
21 | C#Cc1cccc(Nc2ncnc3cc4c(cc23)OCCOCCOCCO4)c1 [Icotinib] | 0.808 (inactive)
22 | CC1(C)C=Cc2cc(CCn3c4ccccc4c4ccccc43)cc(C=O)c2O1 | 1.78 (inactive)
23 | N[C@H]1CC[C@H](N[C@@H]2C[C@H]2c2ccccc2)CC1 [Iadademstat (dihydrochloride)] | 1.06 (inactive)
24 | CN[C@@H](C)C(=O)N[C@H]1CN(C(=O)CC(C)C)CC[C@H]2CC[C@@H](C(=O)NC(c3ccccc3)c3ccccc3)N2C1=O | 0.738 (inactive)
25 | C/C=C(/C)C(=O)O[C@H]1Cc2cc3ccc(=O)oc3cc2OC1(C)C [Decursinol angelate] | 0.885 (inactive)
26 | O=C(O)c1ccc(-c2c[nH]c3ncc(-c4ccccc4)cc23)cc1C1CCCC1 | 0.793 (inactive)
27 | Cc1cc(F)c(C(=O)Nc2cccc(-c3nncn3C(C)C)n2)cc1-n1cnc(C2CC2)c1 [Selonsertib (GS-4997)] | 0.908 (inactive)
28 | Cc1nc(NC(=O)N2CCC[C@H]2C(N)=O)sc1-c1ccnc(C(C)(C)C(F)(F)F)c1 [Alpelisib (BYL719)] | 0.761 (inactive)
29 | CCc1cc2c(cc1N1CCC(N3CCOCC3)CC1)C(C)(C)c1[nH]c3cc(C#N)ccc3c1C2=O | 2.06 (inactive)
30 | CN1CCc2c(c3ccccc3n2Cc2ccc(C(=O)NO)cc2)C1 [Tubastatin A] | 1.26 (inactive)
31 | Nc1ccc(S(=O)(=O)NCCc2ccccc2)cc1 | 0.888 (inactive)
